Screening data as filed in PubChem.
CRE Fsk mod: CRE-bla signaling modulation under forskolin stimulation; AID 662; CHO CRE-bla reporter (cAMP response element driving beta-lactamase), forskolin EC10, beta-lactamase ratio; hit rate 2.5% among 71,000; Potency, µM (titrated, usually from 38.2 µM), for inactives: top-dose activity change, negative = inhibition, actives largely listed as activators; active means well fitted activation curve with a large enough effect in the signal ratio, with a control signal flat, not every such curve was filed as active; inconclusive means small, poorly fitted or top-dose-only effect, or effect the other way, or a change in a side signal; the % refers to the signal ratio; further: potency means the concentration at half of the fitted maximal effect; % of control where 0% means no effect
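CRE-bla CHO cells stimulated with EC10 NKH 477 (water-soluble forskolin) and compound titrations, 3 h at 37C; beta-lactamase read with CCF4 after 2 h at room temperature. Activity from 460/530 nm emission ratio, AC50 values for positive or negative modulation.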
4MU fluor: 4-MU region autofluorescence; compound autofluorescence, 340/450 nm, 4-MU equivalents; hits give high values; max dye-equivalent concentration, M; hit rate 11% among 59,000; AID 589; in the data active means max dye-equivalent concentration above about 10 nM; inconclusive means mostly about 1.1 nM to 9.6 nM
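Compounds in 100 mM Tris, pH 8.0, incubated 15 min at room temperature, then fluorescence read at 340 nm excitation/450 nm emission. Signal converted to 4-MU dye-equivalent concentration using an on-plate six-point 4-MU standard curve.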
AID923: qHTS Assay for Allosteric/Competitive Inhibitors of Caspase-1: Spectroscopic Profiling in AFC Spectral Region | hit rate 1.1% among 75,000 | compound fluorescence, AFC spectral region (405/520 nm) | AID 923, 2007 | Potency, µM (series often up to 57.5 µM), inactives show at the highest dose fluorescence increase, usual class: activators; further: potency means the concentration at half of the fitted maximal effect; 0% is about no effect
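Titrations up to 57 uM read every 20 sec for 3 min (405/520 nm) with 50 nM caspase 1 and 5 uM Ac-WEHD-AFC, pH 7.5 HEPES buffer. Fluorescence-vs-time intercept gave baseline, scaled against on-plate AFC standard.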
A350 autofl: compounds fluorescent in Alexa 350 spectral region. hit rate 11% among 59,000. Compound autofluorescence, 340/450 nm, Alexa 350 dye-equivalents; hits give high values. max dye-equivalent concentration, M. AID 590; in the data active means max dye-equivalent concentration above about 10 nM; inconclusive means mostly about 1.1 nM to 9.6 nM
HADH2 inh: HADH2 (human) dehydrogenase inhibition; recombinant HADH2, NADH fluorescence, beta-hydroxybutyryl-CoA; Potency, µM (doses to about 57.1 µM), inactives show top-dose activity change, negative = inhibition, hits mostly inhibitors; hit rate 3.4% among 73,000; further: potency means the concentration at half of the fitted maximal effect; on the % scale 0 is the no-effect control and ±100 the full control effect; nearly all actives have a fitted effect of over 60% in size
Target sequence (Q99714 whole entry, looked up, one chain of several): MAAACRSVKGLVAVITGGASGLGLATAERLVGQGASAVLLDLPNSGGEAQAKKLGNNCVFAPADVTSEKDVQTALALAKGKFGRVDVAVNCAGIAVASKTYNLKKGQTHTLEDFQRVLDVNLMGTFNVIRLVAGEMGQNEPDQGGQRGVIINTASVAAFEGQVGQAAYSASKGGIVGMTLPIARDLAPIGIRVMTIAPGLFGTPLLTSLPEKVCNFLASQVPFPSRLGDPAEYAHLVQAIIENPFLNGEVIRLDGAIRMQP
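His-tagged recombinant enzyme from E. coli, 20 nM, preincubated 15 min RT with compound; reaction started with 1 mM NAD+ and 90 uM beta-hydroxybutyryl-CoA in 100 mM Tris-HCl pH 9.0. NADH fluorescence (ex 360/em 450) read over 4 min; last-minus-first difference.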
HSD17B inh: HSD17B dehydrogenase inhibition. recombinant HSD17B10, NADH fluorescence kinetic. Potency, µM (doses to about 57.1 µM), inactives show at the top dose activity change, negative = inhibition, usual class: inhibitors. AID 893. hit rate 7.6% among 75,000. Q99714;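 further: the protocol describes HADH2 (HSD17B10) and not the HSD17B4 of the title; potency means the concentration at half of the fitted maximal effect; on the % scale 0 is the no-effect control and ±100 the full control effect; nearly all actives have a fitted effect of over 70% in size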
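Activity followed as NADH fluorescence increase (ex 360, em 450 nm) every 30 seconds for 4 min, using final 90 uM beta-hydroxybutyryl CoA and 1 mM NAD+. Recombinant His-tagged enzyme, 20 nM, pH 9.0 Tris buffer, 15 min compound preincubation.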
* hit, by the source's call; i = inactive; ? = inconclusive; nt = no result shown; [ ] = dose if it differs, or a comment. Hits are enriched below; roughly 14% of the tested compounds scored in any of these assays. Unless noted, the call rests on the fitted dose curve; in most records, active means well fitted curve in the direction sought with a large enough effect; inconclusive means small, poorly fitted or top-dose-only effect, or another doubt; inactive means no such curve, though single readings can be large; an effect the other way counts as inactive or inconclusive.

SMILES | CRE Fsk mod | 4MU fluor | AID923 | A350 autofl | HADH2 inh | HSD17B inh
CCc1ccccc1NS(=O)(=O)c1ccc2[nH]cc(C(=O)NCc3ccco3)c(=O)c2c1 | ? | i | 1% | i | -23% | 32µM*
COC(=O)c1ccc2[nH]c(C)cc(=O)c2c1 | 2% | i | 2% | i | ? | 25µM*
NC(=O)c1nn(-c2ccccc2)nc1N | 3% | 1.1e-07M* | 0% | 1.1e-07M* | i | 32µM*
CCCn1c(C)nc2c(NCCCCN(C)C)nc(C)nc21 | 2% | nt | 0% | nt | -8% | 6%
CC(C)=CCSc1nnc([C@@H](NC(=O)OC(C)(C)C)C(C)C)o1 | 4% | 2.6e-08M* | 4% | 3.1e-08M* | -2% | -1%
COC(=O)CCCC(=O)O | 0%[7.6 µM] | i | 4%[11.5 µM] | i | 4%[11.4 µM] | 0%[11.4 µM]
O=C(O)CC(c1ccccc1)c1ccccc1 | -3% | 3.8e-07M* | -1% | 4.1e-07M* | 4% | 7%
CC(C(=O)NC1CCCC1)N(Cc1ccc2c(c1)OCO2)C(=O)c1snc(C(N)=O)c1N (configuration not stated) | -4% | 3.7e-08M* | 2% | 2.8e-08M* | -8% | ?
Cc1c(NC(=O)CC2CC(C)OC2=O)c(=O)n(-c2ccccc2)n1C (configuration not stated) | ? | 7.4e-06M* | -1% | 1e-05M* | i | 5%
O=C(c1csnn1)N1CCC2(CCCN(Cc3ccccc3)C2)CC1 | 0% | i | 1% | i | -1% | 4%
CCOC(=O)c1c(N)sc(C(=O)N2CCOCC2)c1C | 13% | 1.5e-08M* | 0% | 1.5e-08M* | -7% | 9%
COc1ccc(C(=O)Cn2nnc(-c3ccccc3NC(=O)c3ccco3)n2)cc1 | 19% | ? | 1% | ? | ? | 32µM*
CN1CCN(c2ccnc(-c3ccoc3)n2)CC1 | -4% | i | 3% | i | 3.2µM* | 20µM*
Cc1nc(NCc2ccccc2)c2nc(-c3ccccc3)n(CCCN(C)C)c2n1 | -6% | nt | -1% | nt | ? | 25µM*
C=CCOC(=O)COc1ccc2c(C)c(C)c(=O)oc2c1C | 29% | nt | -2% | nt | 60% | 166%
CCC(=O)Nc1sccc1C(=O)OC | nt | nt | 0% | nt | -1% | 3%
Cc1ccc2cc(CN(CCN3CCOCC3)C(=O)NCc3ccccc3)c(=O)[nH]c2c1C | -9% | i | 1% | ? | -4% | ?
COCCn1c(=O)[nH]c2cc(C(=O)NCCN3CCN(c4ccccc4)CC3)ccc2c1=O | 2% | 1.8e-08M* | 1% | 1.6e-08M* | -22% | 25µM*
COc1ccc(C2COc3c(ccc(O)c3OC)C2)c(OC)c1O (configuration not stated) | nt | nt | -2% | nt | nt | 0%
CCCCCCNC(=O)c1c(N)n(/N=C/c2ccco2)c2nc3ccccc3nc12 | ? | 2.7e-08M* | 8% | 3.2e-08M* | 2% | -13%
Nc1ccccc1N=Nc1c(S(=O)(=O)O)cc2cc(S(=O)(=O)O)cc(O)c2c1O | -2%[7.6 µM] | i | -1%[11.5 µM] | i | -19%[11.4 µM] | -11%[11.4 µM]
Cc1cnc(CNc2cc(-c3cccnc3)ncn2)cn1 | ? | i | 6% | i | 13% | -9%
O=C(O)CSc1ccc([N+](=O)[O-])cc1[N+](=O)[O-] | 11%[7.6 µM] | i | 2%[11.5 µM] | i | -10%[11.4 µM] | 6%[11.4 µM]
CCc1c(C)c2ccc(OCC(=O)N(C)C)c(C)c2oc1=O | 6.3µM* | 1.2e-08M* | -2% | 1.2e-08M* | 25µM* | 32µM*
COc1cc(OC)cc(C(=O)Nc2ccc(-c3nc4ccccc4o3)cc2)c1 | 18% | nt | 1% | nt | 32µM* | nt
O=C1CC[C@](CCc2nc3ccccc3[nH]2)(c2ccccc2)C(=O)N1 | -11%[7.6 µM] | i | -1%[11.5 µM] | i | 9%[11.4 µM] | -3%[11.4 µM]
COc1ccc(C2Nc3ccccc3C(=O)N2O)cc1OC (configuration not stated) | -4% | ? | 0% | ? | -3% | -3%
c1c2c(cc3sc(N4CCCCC4)nc13)OCO2 | ? | i | 0% | i | ? | 32µM*
